The values below come from PubChem BioAssay AID463173 (ICCB-Longwood Screening Facility, Harvard Medical School, 2010).

Several values for one entry are separate records, joined by “and”; a condition that tells them apart may be missing. Identical values can stand only once. About 4,300 (8.3%) of roughly 52,000 compounds were called active. This is one part of a sample in which actives are shown more often than they occur. Rule as the data show it: active = survival mostly below about 52% (no sharp cut-off); inactive = mostly above about 56%. Where a structure was tested more than once in an assay, its records may differ in their call.

The subject of this experiment is DeltatarO mutant. As to the kind of experiment: growth inhibition of S. aureus wild type versus tarO mutant, primary screen, teichoic acid synthesis inhibitors, RN4220, OD600 (AID 463173). As to conditions: OD600, 18 h, stronger effect = lower value, screened at 18.75 µg/mL (by protocol).
For the compound `Cc1ccc(C(C)(C)C)c(OCC(=O)NCCc2nc3ccccc3[nH]2)c1`, the survival was 70% (inactive). For `CCOc1ccc(/C=C/c2nc3ccccc3n2S(=O)(=O)c2ccc(Br)cc2)cc1` the value was 59% (inactive); for `COc1ccc(NC(=O)CCCn2c(=O)c3cccn3c3ccccc32)c(OC)c1`, 57% (active). On to `CCN(CC)CCOC(=O)c1ccc(Nc2c3c(nc4ccccc24)CCC3)cc1`, for which the survival was 94% (inactive). Turning to `COc1ccc(N2CCN(C(=O)c3cc4c(-c5ccccc5F)nn(C)c4s3)CC2)cc1`, the survival was 65% (inactive). For the compound `Cc1ccc(NC(=O)C2CCCN(S(=O)(=O)c3cccc4cccnc34)C2)cc1` (centres undefined), the survival is 102% (inactive). For `c1ccc2[nH]c(CN3CCCCC3)nc2c1`, the survival was 59% (inactive). With `Cc1ccc(-n2ncc(C(=O)Nc3ccc4c(c3)OCO4)c2C2CCN(C(=O)OC(C)(C)C)CC2)cc1`, the survival is 79% (inactive). With `CCC1CN(C(=O)Nc2cccc3c2CCCC3)c2cc(C)ccc2O1` (centres undefined), the survival is 49% (inactive). `Cc1nnc2c(Nc3cccc(O)c3)nc3ccccc3n12`: the survival was 68% (inactive). Regarding `Cc1cccc(NC2=CC(c3cccc(Br)c3)N(c3cccc(C)c3)C2=O)c1` (centres undefined), the survival is 137% (inactive).

Take `Cc1cc(C)cc(NC(=O)Cn2c(C)cc(C)c(C#N)c2=O)c1`: the survival was 89% (inactive). In the case of `Cc1csc2nc(COC(=O)c3ccc(F)cc3)cc(=O)n12` it was 72% (inactive). In the case of `CCn1cc(C(=O)N2CCN(c3ccc(C(C)=O)cc3)CC2)c2cc(OC)c(OC)cc2c1=O`, the survival is 164% (inactive).

Consider `CCOc1ccccc1Nc1cc(-c2ccccc2)nc(C)n1`, for which the survival is 60% (inactive). Take `Cc1ccc(CN2CCSc3ccc(C(=O)N4CCN(c5ccc(Cl)cc5)CC4)cc32)cc1`: the survival was 72% (inactive). In the case of `COc1ccc(NC(=O)CN2C(=O)CSc3ccc(S(=O)(=O)N(C)C)cc32)cc1Cl`, the survival is 74% (inactive). Consider `CCOC(=O)C1=C(CN2CCN(c3ccccc3F)CC2)NC(=O)NC1c1ccc(OC)cc1` (centres undefined), for which the survival is 70% (inactive). Take `Cn1c(C(=O)N2CCCC(C(=O)N3CCN(c4ccccc4)CC3)C2)cc2sccc21` (centres undefined): the survival was 89% (inactive). In the case of `CC1CN(C(=O)Nc2ccc(C(=O)NCCc3ccccc3Cl)cc2)c2ccccc2S1` (centres undefined), the survival is 61% (inactive). For `Brc1cccc(-c2nnn3c2nc(N2CCCCC2)c2ccccc23)c1`, the survival is 62% (inactive). For `COc1ccc(NS(=O)(=O)c2c(C)nc3scc(C)n3c2=O)cc1`, the survival is 90% (inactive). In the case of `Cc1ccc(S(=O)(=O)c2nc(-c3ccc(Cl)cc3)oc2N2CCCCCC2)cc1`, the survival was 36% (active). Turning to `O=C(Cc1ccccc1)Nc1sc2c(c1C(=O)Nc1cccc(Cl)c1)CCCCC2`, the survival was 65% (inactive). In the case of `CC(Nc1ccc(-c2nc(-c3cccnc3)no2)cc1[N+](=O)[O-])c1ccccc1` (centres undefined) it was 79% (inactive). For `CCOc1cc(-c2nnc(SCC(=O)NCCCOC)nc2-c2ccc(OC)c(OCC)c2)ccc1OC`, the survival was 73% (inactive). Consider `O=C(Cn1cc(C(=O)c2ccco2)c2ccccc21)Nc1ccccc1`, for which the survival is 41% (active) and 47% (inactive).

As to `Cc1nc2ccn(Cc3cccnc3)c(=O)c2cc1C(=O)N1CCN(c2ccccc2)CC1`, the survival is 105% (inactive).

Consider `CCC(=O)N1c2ccccc2CC1C(=O)NCCc1ccccc1C` (centres undefined), for which the survival is 71% (inactive). Regarding `COc1cc(Nc2nc(SCc3cccc(Cl)c3)nc3ccccc23)cc(OC)c1`, the survival was 37% (active).

Regarding `CCc1cccc(OCC(=O)Nc2ccc(S(=O)(=O)Nc3ncccn3)cc2)c1`, the survival is 43% (active). Regarding `COc1ccc(CNC(=O)c2ccc3c(c2)CCN3S(=O)(=O)c2ccccc2)cc1`, the survival was 36% (active). For the compound `CCC(C)Cn1c(/C=C/c2ccccc2)nc2ccccc21` (centres undefined), the survival is -1% (active). `O=[N+]([O-])c1cc(-c2nc(-c3ccccc3)no2)ccc1NCCc1ccccc1`: the survival was 58% (inactive). Turning to `COc1ccc(C2C=C(c3ccccc3)Nc3nc(NS(=O)(=O)c4ccc(C)cc4)nn32)cc1` (centres undefined), the survival was 55% (inactive). In the case of `O=C(COc1ccccc1-c1nc(-c2ccccc2)no1)Nc1ccc([N+](=O)[O-])cc1` it was 44% (active).

As to `Cc1ccc(C(=O)CC2(O)C(=O)N(CCc3ccccc3)c3ccc(Br)cc32)cc1` (centres undefined), the survival was 39% (inactive).

Take `O=S(=O)(c1ccc2nc(N3CCN(c4ccccc4)CC3)ccc2c1)N1CCCCC1`: the survival was 6% (active). For the compound `CCCn1c2ccccc2c2cnn(CC(=O)NCCCOC(C)C)c(=O)c21`, the survival was -5% (active).

Regarding `Cn1c(=O)c2c(nc(N3CCOCC3)n2Cc2ccc(Br)cc2)n(C)c1=O`, the survival is 43% (active). In the case of `Cc1ccccc1Cn1c(CN2CCN(c3cc(Cl)ccc3C)CC2)nc2c1c(=O)[nH]c(=O)n2C` it was 106% (inactive); in that of `O=C(Nc1nc2c(F)cccc2s1)c1ccc(S(=O)(=O)N2CCOCC2)cc1`, 103% (inactive); in that of `C=CCNC(=O)CSc1ccc(C)cc1`, 82% (inactive). As to `C=CCn1c(SCc2cccnc2)nnc1-c1ccncc1`, the survival is 88% (inactive). With `O=C(Nc1ccc(C(=O)N2CCN(c3ccc(Cl)cc3)CC2)cc1)c1nsc2ccccc12`, the survival was 72% (inactive).

With `COc1ccc(CCNC(=O)c2cc(-c3ccc(Cl)cc3)on2)cc1OC`, the survival was 64% (inactive). `Cc1ccc(NC(=O)N2CCC(CN3CCCC3)CC2)c(C)c1`: the survival is 80% (inactive). In the case of `Cc1cccc(C)c1NC(=O)CCSCCc1ccccn1` it was 86% (inactive). As for `Cc1ccccc1NC(=O)CCNC(=O)Cn1ccc2ccccc2c1=O`, the survival was 70% (inactive). Turning to `CCc1ccc(S(=O)(=O)c2nnn3c2nc(NCc2ccccc2)c2cc(Cl)ccc23)cc1`, the survival is 86% (inactive). In the case of `COc1ccc(C(=O)Nc2nc3c(s2)Cc2cc(OC)ccc2-3)cc1`, the survival was 55% (inactive). As to `COc1ccc(-c2nc(CS(=O)(=O)CC(=O)NCCc3ccc(C)cc3)c(C)o2)cc1`, the survival was 85% (inactive).

For the compound `CC(C)C(=O)Nc1nnc(S(=O)(=O)N2CCc3ccccc32)s1`, the survival was 78% (inactive). For `COC(=O)c1sccc1S(=O)(=O)N(CC(=O)Nc1cc(C)ccc1C)c1ccc(C)c(C)c1` the value was 88% (inactive); for `Cc1cc(S(=O)(=O)N(C)Cc2ccccc2)ccc1-n1cnnn1`, 81% (inactive). On to `Cc1cc(C)cc(OCC(=O)Nc2ccc(-c3nc4ccccc4s3)cc2)c1`, for which the survival is 68% (inactive). For the compound `COc1ccc(OC)c(NC(=O)CCNS(=O)(=O)c2cccc3nsnc23)c1`, the survival is 49% (inactive). Consider `COc1cccc2cc(C(=O)Nc3ccc(N4CCNCC4)cc3)c(=O)oc12`, for which the survival is 99% (inactive). Take `COc1ccc(NC(=O)C2=C(C)Nc3nc(SCc4ccccc4)nn3C2c2cc(OC)ccc2OC)cc1` (centres undefined): the survival was 78% (inactive). In the case of `CCCCOc1nnc(-c2ccc(OCC)cc2)c2ccccc12`, the survival was -12% (active). In the case of `CCOc1ccc(CCNC(=O)CCn2c(=O)c3cccn3c3cccnc32)cc1`, the survival is 89% (inactive). On to `CCc1cccc(OCC(=O)Nc2ccc(S(=O)(=O)Nc3cc(C)nc(C)n3)cc2)c1`, for which the survival was 58% (inactive). In the case of `CCC(=O)N1CCc2cc(Br)cc(S(=O)(=O)N3CCC(C(=O)Nc4ccccc4CC)CC3)c21` it was 84% (inactive). In the case of `CCOC(=O)c1c(-c2ccc(C)cc2)csc1NC(=O)c1nc(SCC)ncc1Cl`, the survival is 84% (inactive).

As to `CC(C)CN(CC(C)C)CC(O)Cn1cc(/C=C/C(=O)c2ccccc2)c2ccccc21` (centres undefined), the survival was 38% (active). With `CC(CNC(=O)CN1C(=O)c2cccnc2Oc2ccc(Cl)cc21)c1ccccc1` (centres undefined), the survival was 90% (inactive). Take `CCN1CCSc2ccc(C(=O)NCc3ccccc3Br)cc21`: the survival is 62% (inactive). `COc1ccccc1-c1nc2c(c(SCC(=O)Nc3ccccc3F)n1)Cc1c(CO)cnc(C)c1O2`: the survival was 88% (inactive).

For the compound `CCn1c2ccccc2c2cc(NC(=O)COc3ccc(C)cc3C)ccc21`, the survival is -5% (active). For `Cc1cccc(NC(=O)CSc2ccc(-c3sc(-c4ccccc4)nc3C)nn2)c1C` the value was 33% (inactive); for `CC(C)c1ccc2occ(CC(=O)N(Cc3ccc(F)cc3)C3CCS(=O)(=O)C3)c2c1` (centres undefined), 61% (inactive). Take `COc1cccc(CNC(=O)CCn2c(=O)c3cccn3c3ccc(F)cc32)c1OC`: the survival was 59% (inactive).

On to `Cc1ccc2c(CC(=O)N3CCN(c4cccc(Cl)c4)CC3)coc2c1`, for which the survival was 75% (inactive).

On to `Cc1ccc(CNC(=O)c2cc3ccc4cccnc4c3[nH]2)cc1`, for which the survival is 32% (active). Consider `Cc1oc(-c2cccc(Cl)c2)nc1CN1CCCC(C(=O)NCCc2ccc(Cl)cc2)C1` (centres undefined), for which the survival is -6% (active). Consider `CCCCN(CCCC)C1=C(C(=O)c2ccccc2)N(CC)S(=O)(=O)c2ccccc21`, for which the survival is 60% (active). `CCC(=O)N1CCc2cc(CNC(=O)c3cccc(N(C)C)c3)ccc21`: the survival was 84% (inactive). `Cc1cccc(-n2c3c(cc(-c4nc(-c5ccc(Cl)cc5)cs4)c2=O)C(=O)CC(C)(C)C3)c1`: the survival is 62% (active). In the case of `COc1ccc(NS(=O)(=O)c2ccc(NS(=O)(=O)c3ccc4c(c3)OCCO4)cc2)cc1` it was 116% (inactive). For `CC1=C(c2ccc(C)c(C)c2)S(=O)(=O)N=C1N1CCC(C(=O)N2CCCCC2)CC1` the value was 109% (inactive). With `c1ccc2c(NC3CCCC3)nc(N3CCNCC3)nc2c1`, the survival was 26% (inactive). In the case of `Cc1ccc(NC(=O)C(Cc2ccccc2)NS(=O)(=O)c2cccs2)cc1Cl` (centres undefined), the survival was 90% (inactive). On to `CCC1CN(S(=O)(=O)c2cc(-c3cc(C)no3)ccc2OC)c2cc(Cl)ccc2O1` (centres undefined), for which the survival was 62% (inactive). As for `CSCCC(NS(=O)(=O)c1ccc2c(c1)oc(=O)n2C)C(=O)N1CCN(c2cccc(Cl)c2)CC1` (centres undefined), the survival is 72% (inactive). On to `Cc1cc2c(cc1S(=O)(=O)N(C)CC(=O)Nc1cccc(C#N)c1)OCC(=O)N2`, for which the survival was -2% (active). On to `COc1ccccc1CNc1ccc(-c2nc(-c3cccnc3)no2)cc1[N+](=O)[O-]`, for which the survival was 78% (inactive).

On to `Cc1cc(C)cc(N2CCn3c2nc2c3c(=O)n(CCc3ccccc3)c(=O)n2C)c1`, for which the survival is 89% (inactive). With `COc1ccc2c(c1)c1c(c(=O)n(-c3ccccc3)c(=O)n1CC(=O)NCc1ccc(C)cc1)n2C`, the survival is 83% (inactive). As for `Cc1ccc(Cn2c(SCc3ccc(C(=O)N4CCCCC4)cc3)nc3ccncc32)cc1`, the survival is 7% (active). `Cn1nnnc1SCCCNCc1ccccc1OCc1ccc(F)cc1`: the survival is 57% (active). For `CCOC(=O)CSc1nc2sc3c(c2c(=O)n1Cc1ccccc1)CCC(C(C)(C)C)C3` (centres undefined), the survival was 61% (inactive). Turning to `Cc1cc(C)nc(NS(=O)(=O)c2ccc(NC(=O)COc3ccc(C(C)(C)C)cc3)cc2)n1`, the survival is 56% (inactive). On to `Cc1cc(C)c2c(-n3cccc3)c(C(=O)NCC(C)c3ccccc3)sc2n1` (centres undefined), for which the survival was 86% (inactive). On to `Cn1nnnc1SCCCNCc1ccc(-c2cccc(Cl)c2)o1`, for which the survival is 97% (inactive). Regarding `Cc1cccc(N2CCN(C(=O)CCc3c(C)nc4ncnn4c3C)CC2)c1C`, the survival is 79% (inactive).

For `O=C(CNC(=O)c1ccccc1)OCc1cc(=O)n2nc(C3CCCCC3)sc2n1`, the survival is 90% (inactive). In the case of `COc1cc(NC(=O)N2c3ccccc3Sc3ccccc32)cc(OC)c1`, the survival is 62% (inactive). On to `COc1ccc(NC(=O)N2CCc3c(sc4c3CCCC4)C2c2ccccc2OC)cc1` (centres undefined), for which the survival was 54% (active). In the case of `Cn1ccc2cc(S(=O)(=O)N3CCC(C(=O)NCCc4ccccc4)CC3)ccc21` it was 89% (inactive).
